GPT2 inh = blocks human glutamate pyruvate transaminase 2; Q8TD30; Recombinant GPT2, coupled pyruvate oxidase/HRP Amplex Red fluorescence; Potency, µM (highest dose often 57.7 µM), without a hit: top-dose activity change, negative = inhibition, usual class: inhibitors; 0.25% of 100,000 active; AID 1671188; note: % is set by controls: 0 for no effect and ±100 for the full control effect; nearly all actives have a fitted effect of over 60% in size
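Fluorescence read-out: pyruvate from GPT2 turnover coupled to pyruvate oxidase, HRP and Amplex Red (0.2mM ThPP, 0.2U/mL PO and HRP, 50uM Amplex final). Substrates 250uM a-KG, 2mM L-alanine; enzyme 10ng/uL; 30 min RT.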
3T3 cytotox = cytotoxic compounds in NIH 3T3 cells. Potency, µM (top dose mostly 96.7 µM), inactives show at the highest dose activity change, negative = cytotoxicity, usual class: inhibitors. NIH 3T3 viability, CellTiter-Glo ATP luminescence, 48-72 h. AID 1345082. 4.3% of 94,000 active; note: % is set by controls: 0 for no effect and ±100 for the full control effect; nearly all actives have a fitted effect of over 55% in size
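Mouse fibroblast NIH 3T3 cells, 400 per well, received compound via pintool and were incubated for 48 or 72 hr prior to CellTiter-Glo ATP luminescence measurement.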
hNpr1 antagonist = antagonists of human natriuretic peptide receptor Npr1; P16066; HEK293 hNpr1 GloSensor cGMP, ANP-stimulated luminescence; Potency, µM (highest dose often 46.3 µM), for the others: at the top dose activity change, negative = inhibition, hits mostly inhibitors; 1.6% of 76,000 active; AID 1347048; calls by dose curve; note: % is set by controls: 0 for no effect and ±100 for the full control effect; nearly all actives have a fitted effect of over 60% in size
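HEK293 cells stably expressing human Npr1 and cGMP GloSensor pGS-40F, loaded 2 h with 2% GloSensor reagent, given compound 30 min at room temperature. Luminescence read before and 20 min after 0.1 nM hNppA.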
FLuc inh = Photinus pyralis luciferase inhibition; P08659; purified P. pyralis luciferase, luminescence, biochemical; Potency, µM (doses to about 115 µM), actives largely listed as inhibitors; 2.5% of 76,000 active; AID 1347043; note: % is set by controls: 0 for no effect and ±100 for the full control effect; nearly all actives have a fitted effect of over 65% in size
Target sequence (P08659 whole entry, looked up): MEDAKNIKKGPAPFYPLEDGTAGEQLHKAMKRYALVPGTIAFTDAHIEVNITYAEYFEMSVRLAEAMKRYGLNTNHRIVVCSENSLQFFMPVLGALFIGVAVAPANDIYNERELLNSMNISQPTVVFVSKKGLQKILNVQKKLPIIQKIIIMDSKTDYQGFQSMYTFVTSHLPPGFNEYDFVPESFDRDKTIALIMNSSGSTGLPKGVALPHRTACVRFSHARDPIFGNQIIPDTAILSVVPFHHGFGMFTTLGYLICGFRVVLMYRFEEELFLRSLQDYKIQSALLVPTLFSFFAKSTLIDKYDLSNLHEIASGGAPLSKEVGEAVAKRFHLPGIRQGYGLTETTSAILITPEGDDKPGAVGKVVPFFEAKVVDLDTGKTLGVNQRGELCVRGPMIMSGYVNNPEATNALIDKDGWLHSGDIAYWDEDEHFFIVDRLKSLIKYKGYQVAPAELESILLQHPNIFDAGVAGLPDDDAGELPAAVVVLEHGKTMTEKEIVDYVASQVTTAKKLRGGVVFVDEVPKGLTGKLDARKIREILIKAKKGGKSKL
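FLuc 10nM, D-luciferin 10uM, ATP 10uM, Mg acetate 10mM, Tris acetate pH 7.5, Tween/BSA; cpd qHTS; enzyme added last; CCD luminescence.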
HEK cytotox = kills HEK 293 cells; HEK 293 viability, ATP luminescence (CellTiter-Glo), 48-72 h; Potency, µM (highest dose often 115 µM), for the others: at the highest dose activity change, negative = cytotoxicity, hits mostly inhibitors; 6.6% of 94,000 active; AID 1345083; note: % is set by controls: 0 for no effect and ±100 for the full control effect; nearly all actives have a fitted effect of over 60% in size
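Pintool-delivered compounds were incubated with HEK 293 cells (250 cells/well) at 37 degree Celsius for 48 or 72 hr. ATP-dependent luminescence (CellTiter-Glo) then reported remaining viable cells.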
Npr1 antag conf = confirmation of human Npr1 natriuretic peptide receptor antagonists | shares compounds with hNpr1 antagonist | HEK293 hNpr1 cGMP GloSensor luminescence, ANP-stimulated | Potency, µM (top dose mostly 57.6 µM), inactives show top-dose activity change, negative = inhibition, hits mostly inhibitors | 76% of 1,400 active | AID 1347044; calls by dose curve; note: nearly all actives have a fitted effect of over 70% in size
NPR2 antag = selectivity test of Npr1 antagonists against human Npr2 | 67% of 1,400 active | AID 1347046 | Potency, µM (series often up to 57.6 µM), for the others: top-dose activity change, negative = inhibition, hits mostly inhibitors | shares compounds with hNpr1 antagonist | HEK293 hNpr2 GloSensor cGMP luminescence, CNP-stimulated; calls by dose curve; note: nearly all actives have a fitted effect of over 70% in size
FLuc counter = counter-screen for Npr1 antagonists: firefly luciferase inhibitors. shares compounds with hNpr1 antagonist. purified FLuc enzyme, luminescence, Km substrate. Potency, µM (top dose mostly 57.6 µM), inactives show at the top dose activity change, negative = inhibition, usual class: inhibitors. 0.7% of 1,400 active; note: 0% is about no effect
GloSensor ctrl = reduces cGMP signal in GloSensor control cells; HEK293 GloSensor cGMP, SNP-stimulated, luminescence; 69% of 1,400 active; shares compounds with hNpr1 antagonist; Potency, µM (doses to about 57.6 µM), without a hit: at the top dose activity change, negative = inhibition, hits mostly inhibitors; calls by dose curve; note: % is set by controls: 0 for no effect and ±100 for the full control effect; nearly all actives have a fitted effect of over 70% in size
Active calls of the source: *; i = inactive; ? = inconclusive; . = no result given; [ ] = another dose, or the depositor's remark. This is a sample that favours compounds with a hit; in the whole collection about 10% have one here. Unless noted, calls come from the whole dose curve; as a rule, active = well fitted curve in the direction sought with a large enough effect; inconclusive = small, poorly fitted or top-dose-only effect, or another doubt; inactive = no such curve, though single readings can be large; an effect the other way counts as inactive or inconclusive. Potency is the fitted concentration of half-maximal effect.

SMILES | GPT2 inh | 3T3 cytotox | hNpr1 antagonist | FLuc inh | HEK cytotox | Npr1 antag conf | NPR2 antag | FLuc counter | GloSensor ctrl
COc1ccc(CC(=O)N2CCN(C(=O)c3nc4cccnc4n(-c4ccccc4OC)c3=O)CC2)cc1 | i | -25% | . | . | -2% | . | . | . | .
Clc1cccc(Nc2cnc3ccc(N4CCOCC4)nn23)c1 | -25%[88.5 µM] | ? | ? | i | ? | . | . | . | .
COc1ccc(C(=O)N2CCN(C(=O)c3nnn4c3COC(c3ccc(Cl)cc3)C4)CC2)c(C)c1 (stereo unspecified) | i | ? | 10µM* | i | ? | 19µM* | 19µM* | -1% | 14µM*
O=C(Nc1cccc(C(F)(F)F)c1)c1nc2c(o1)CCN(Cc1ccccc1F)CC2 | -24%[88.5 µM] | 50µM* | ? | i | 63µM* | ? | ? | -27%[86.2 µM] | ?
CCC(=O)N1CCN(c2nc3c(s2)CC(C(=O)N2CCCCC2)CC3)CC1 (stereo unspecified) | 2% | -18% | -4% | i | -22% | . | . | . | .
CCCCOc1ccc(C(=O)N2CCC(Cc3nc(-c4cnccn4)no3)CC2)cc1 | i | ? | ? | i | ? | ? | ? | 3% | ?
COc1ccc(CCC(=O)N2CCC(Cc3nc(-c4ccc(OC)cc4)no3)CC2)cc1 | i | ? | 11µM* | i | ? | 17µM* | 17µM* | 0% | 12µM*
CC(C)c1cc(C(=O)NC2CCN(c3ncccc3C#N)CC2)n(C)n1 | -2% | ? | 7.1µM* | i | ? | 8.6µM* | 12µM* | 1% | 7.7µM*
Cc1ccc(CCNC(=O)C2CCN(C(=O)c3cc4c(=O)[nH]c(C)cn4n3)CC2)cc1 | -5% | -7% | -15% | i | 0% | . | . | . | .
COc1cccc(CC(=O)N2CC(Oc3ccc(-c4noc(-c5ccncc5)n4)cc3)C2)c1 | i | ? | 7.9µM* | i | 13µM* | 3.1µM* | 4.3µM* | -21% | 3.4µM*
O=C(c1cc2n(n1)CC(c1ccc(Cl)cc1)OC2)N1CCN(c2ccc(Cl)cc2)CC1 (stereo unspecified) | -1% | ? | 13µM* | i | 32µM* | ? | ? | 0% | ?
COc1ccc(-c2cnc([C@@H]3COCCN3Cc3cccc(C#N)c3)[nH]2)cc1 | -11%[88.5 µM] | -18%[138 µM] | -1%[70.6 µM] | i | ? | . | . | . | .
O=C(C1CC(=O)N(c2n[nH]c3ccccc23)C1)N1CCC(c2noc3cc(F)ccc23)CC1 (stereo unspecified) | i | 14µM* | ? | i | 13µM* | 27µM* | ? | -3% | 27µM*
CN1CCCC12Cc1ccccc1CN(S(=O)(=O)c1ccccc1)C2 (stereo unspecified) | -2% | ? | . | . | ? | . | . | . | .
CC(=O)N1CCC(Cc2ccc(C(=O)NC3CCN(Cc4ccccc4)CC3)cc2)CC1 | 5% | ? | 11µM* | i | ? | 24µM* | ? | 1% | 24µM*
O=C(C1CCOCC1)N1CC(Oc2ccc(-c3nc(-c4ccccc4)no3)cc2)C1 | i | -15% | ? | ? | ? | . | . | . | .
COc1ccc(CC(=O)N2CCC(Cc3nc(-c4ccc(OC)cc4)no3)CC2)cc1 | i | ? | 2.8µM* | i | ? | 3.1µM* | 3.4µM* | -2% | 3.4µM*
COc1ccc(C(=O)N2CCN(c3cc(-c4ccc(Cl)cc4)[nH]n3)CC2)cc1OC | i | ? | 6.3µM* | i | 35µM* | 15µM* | 19µM* | -10% | 14µM*
COc1ccc(-c2noc(CC3CCN(C(=O)c4ccc(OC)nc4OC)CC3)n2)cc1 | -5% | ? | 4µM* | i | 20µM* | 5.4µM* | 8.6µM* | 2% | 6.1µM*
CCOc1ccc2c(n1)CCN(C(=O)c1ccc(C)cc1)C2 | -1% | -20% | -11% | i | -8% | . | . | . | .
CC1(Cc2ccc3c(c2)OCO3)CCCN(C(=O)N2CCOCC2)C1 (stereo unspecified) | -2% | -17% | -7% | i | -29% | . | . | . | .
COc1ccccc1-c1[nH]nc2ncc(C(=O)NCc3cccnc3)nc12 | . | . | . | . | . | 18µM* | 7µM* | 1%[86.2 µM] | -16%[86.2 µM]
Fc1ccc(CN2CC[C@H](c3nnc(Cc4ccccc4)o3)C2)cc1F | -28%[88.5 µM] | ? | 0%[70.6 µM] | i | ? | . | . | . | .
COc1ccc([C@H]2C[C@@H](O)[C@@H](O)[C@@H]2NS(=O)(=O)c2ccc(Cl)cc2)cc1 | 1%[88.5 µM] | -29%[138 µM] | -15%[70.6 µM] | i | -29%[172 µM] | . | . | . | .
Clc1ccc(C2CN(c3cc(C4CC4)ncn3)CCO2)cc1 (stereo unspecified) | -27% | ? | 11µM* | i | 25µM* | 19µM* | 22µM* | 0% | 17µM*
SMILES | GPT2 inh | 3T3 cytotox | hNpr1 antagonist | FLuc inh | HEK cytotox | Npr1 antag conf | NPR2 antag | FLuc counter | GloSensor ctrl
Cc1nnc2ccc(N3CCC(NC(=O)NC(C)C)C3)nn12 (stereo unspecified) | . | -6%[138 µM] | . | . | i | . | . | . | .
COc1cccc(N2CCN(C(=O)c3cc4n(n3)CC(c3ccc(Cl)cc3)OC4)CC2)c1 (stereo unspecified) | 3% | ? | 16µM* | i | ? | 27µM* | ? | -4% | ?
O=C(NCC(F)F)C1CCN(Cc2ccccc2-c2cccnc2)CC1 | -12% | -11% | . | . | 2% | . | . | . | .
CCc1ccc(C(=O)N2CCCN(S(C)(=O)=O)c3ccccc32)cc1 | i | -13% | -2% | i | -11% | . | . | . | .
COc1ccc(CN2CCOc3nc(-c4cccc(C(F)(F)F)c4)ncc3C2=O)cc1 | -5%[88.5 µM] | ? | 32µM* | i | ? | 35µM* | 35µM* | -6%[86.2 µM] | 40µM*
O=C(COc1ccc(-c2nnc3n2CCCC3)cc1)NCc1ccccc1 | i | i | 7% | i | 1% | . | . | . | .

Screening results (PubChem)
